This is one part of a sample in which hits are shown more often than they occur.
VCAM1 pot: TNF alpha stimulated VCAM1 expression potentiation. HUVEC TNFa-stimulated VCAM-1 immunofluorescence, high-content imaging; scaled per plate to unstimulated/TNFa-only wells. activation, % at 2 µM. 93,000 tested, 0.19% active. AID 808;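 active means activation above the screen mean plus 3 SD, with well images confirming the hit on visual review, cut at about 28% in these data, passing the limit was not always enough; inconclusive means activation above that limit but images do not confirm it; inactive means activation not above that limit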;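 further: signal is the number of cytoplasmic VCAM-1 stained grains per positive cell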
VCAM1 pot conf: enhancers of VCAM1 induction in HUVEC – imaging, triplicate retest, confirmation | shares compounds with VCAM1 pot | AID 1034 | activation, % at 2 µM | 230 tested, under 10 active | HUVEC TNFa-stimulated VCAM-1 immunofluorescence imaging;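 active means activation above 30% in triplicate retests at 2 µM, then confirmed by visual review of the well images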;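 further: scaled per plate between unstimulated and TNFa-stimulated DMSO control wells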
* marks the source's active call; other numbers are inactive results; ? = inconclusive.

SMILES	VCAM1 pot	others
CCOC(=O)CNC(=O)c1cn(CC(C)C)c(=O)c2cc(OC)c(OC)cc12	55*	VCAM1 pot conf=-13
CCOC(=O)c1nn(-c2ccccc2C)c2nc(CC(C)C)c(C#N)c(=O)n12	-6
C=CCNC(=O)CCCOc1ccc(C)cc1	1
Cc1nc(NCc2ccccc2)[nH]c(=O)c1CCC(C)C	?	VCAM1 pot conf=-16
COc1ccc(OCCOC(=O)c2cccc(-n3cnnn3)c2)cc1	-3
Cc1cc(C)c(S(=O)(=O)N(C2=NCCS2)S(=O)(=O)c2c(C)cc(C)cc2C)c(C)c1	11
CCOc1ccc(Br)cc1S(=O)(=O)Nc1ccccc1N1CCOCC1	92*	VCAM1 pot conf=-16
O=C(COc1ccccc1)Nc1ccc(OC(F)(F)C(F)F)c(NC(=O)COc2ccccc2)c1	-4
CCN(CCNC(=O)C1CCCN(S(=O)(=O)CC)C1)c1ccccc1 (stereo not drawn)	-8
O=S(=O)(c1ccc2c(c1)nc(COc1ccc(Cl)cc1)n2CC1CCCO1)N1CCOCC1 (stereo not drawn)	-5
CSc1nc(C)cc(OCC#N)n1	10
CCc1ccc(N/C(SCc2ccccc2C)=C(/C#N)C(=O)NCc2ccco2)cc1	-4
OC1(c2cccc(C(F)(F)F)c2)CCN(c2ncnc3c2[nH]c2ccc(F)cc23)CC1	-54
CC(C)(C)NC(=O)NC(=O)COC(=O)c1cc(=O)[nH]c2ccccc12	-8
CCOC(=O)N1CCN(CC(=O)Nc2ccc(C)c(Br)c2)CC1	-17
CC1CC1C(=O)OCC(=O)NC(=O)NCc1ccco1 (stereo not drawn)	-31
CCn1c2ccccc2c2cc(C3N=C(N)Nc4nc5ccccc5n43)ccc21 (stereo not drawn)	54*	VCAM1 pot conf=-9
C=CCSc1nnc2c(n1)OC=Nc1ccccc1-2	14
Cc1cccc(OCCCCCn2ccnc2)c1	-10
CC1=C(C)/C(=N/OC(=O)c2cccc([N+](=O)[O-])c2)C=CC1=O	26
COc1ccccc1C(=O)Nc1cccc(SC)c1	51*	VCAM1 pot conf=-4
CCCC1(C)Nc2ccccc2-c2nc3ccccc3n21 (stereo not drawn)	-6
CCOc1ccccc1C(=O)N1CCC(n2nnc3cc(C(F)(F)F)ccc32)CC1	0
CCOc1ccc(-c2nnc3sc(COc4ccc(C)cc4)nn23)cc1	40*	VCAM1 pot conf=-17
Cn1cnnc1SCCNS(=O)(=O)c1ccccc1	7
SMILES	VCAM1 pot	others
CNc1nc(NC)nc(-n2c(C(F)(F)F)nc3ccccc32)n1	2
CCSc1nc2ccccc2n1C(=O)/C=C\c1ccc(OC)c(OC)c1	-94
N#Cc1ccccc1CSc1nc(N2CCCCC2)nc(N2CCCCC2)n1	-10
CCOc1ccc(C2/C(=C(/O)c3ccc(OC)cc3)C(=O)C(=O)N2c2cc(C)on2)cc1OC (stereo not drawn)	58*	VCAM1 pot conf=-4
COc1ccc(Cl)cc1NC(=O)COc1cccc(-n2cnnn2)c1	?	VCAM1 pot conf=7
CCCCS(=O)CC(O)COCC (stereo not drawn)	-25
Cc1ccccc1CSc1nncn1N	-13
Cc1occc1C(=O)NNC(=O)NC12CC3CC(CC(C3)C1)C2	2
C=C(C)CSc1nc(C)c(Cc2ccccc2)c(=O)[nH]1	-2
NCCN1CCN(CCN)CC1	-94
O=C(COC(=O)C1CC(=O)N(c2nc(-c3ccccc3)cs2)C1)c1ccccc1 (stereo not drawn)	55*	VCAM1 pot conf=-12
COc1ccc(NS(=O)(=O)c2cc(C)ccc2NC(=O)c2cc(C)oc2C)cc1	-44
CCOC(=O)N1CCC(NC(=O)c2cc(S(=O)(=O)N3CCCC3)cn2C)CC1	43*	VCAM1 pot conf=-5
COc1ccc(-c2nc(-c3cccc(C)c3)no2)cc1OC	54*	VCAM1 pot conf=-17
O=C(COC(=O)c1cccnc1Nc1cccc(C(F)(F)F)c1)NCc1ccc2c(c1)OCO2	28*	VCAM1 pot conf=-16
CCCNC(=O)CCC(NS(=O)(=O)c1ccc(C)cc1)C(=O)NCCC (stereo not drawn)	73*	VCAM1 pot conf=-14
Cc1nnsc1C(=O)Nc1cccc(Cl)c1Cl	1
CSc1cc(C)n(-c2ccccc2)c(=S)c1C(C)=O	72*	VCAM1 pot conf=-16
CCC(CC)C(=O)NCCc1ccc(S(N)(=O)=O)cc1	-13
CCCC(C)NC(=O)c1cc(Cl)ccc1OC (stereo not drawn)	2
COC(=O)c1ccc(NC(=O)CSCC(=O)OCC(=O)c2ccc(Br)cc2)cc1	9
COc1ccc(OCC(=O)Sc2ccc(C)cc2)cc1	7
Cc1cccc(-c2nnc(SCCOc3ccc4c(C)cc(=O)oc4c3)o2)c1	-1
CCOC(=O)C1=C(c2ccccc2)Nc2nc(C)nn2C1c1cccc(OC)c1OC (stereo not drawn)	-12
Cc1ccc(S(=O)(=O)N2CCOCC2)cc1C(=O)OCC(=O)N1CCc2ccccc2C1	3
SMILES	VCAM1 pot	others
CCOC(=O)C(CCCOc1ccc(C(C)CC)cc1)C(=O)OCC (stereo not drawn)	4
COc1ccc(C(=O)N[C@H](C(=O)NCC2CCCCC2)C(C)C)cc1	-18
COC(=O)C1=C(C(=O)OC)SC(=C2C(=S)C(C)(C)N(C(=O)CC(C)C)c3ccccc32)S1	-8
OCc1csc(=Nc2ccccc2)n1-c1ccccc1	-4
CC(C)(C)c1ccc(-c2nnc(SCCC#N)n2C2CCCC2)cc1	5
O=Nc1c(O)n(Cc2ccc(Cl)cc2Cl)c2ccccc12	38
CCn1c(=O)c2c(cnn2C)c2ccccc21	-13
CC(=O)OCc1nc2sc3c(c2c(=O)[nH]1)CCCC3	-1
CSc1nc(C)cc(SCC(=O)Nc2ccccc2)n1	56*	VCAM1 pot conf=1
COc1ccc(S(=O)(=O)Nc2nc3n(n2)C(c2ccc(Cl)cc2)CC(=O)N3)cc1 (stereo not drawn)	-39
COc1cccc(CN(C(=O)c2cc3ccccc3oc2=O)C2CC2)c1	4
Cn1ccnc1C(=O)c1cc(=O)c2ccccc2o1	8
COc1ccc(NC(=O)C(=O)NCCN2CCN(C(=O)C(c3ccccc3)c3ccccc3)CC2)cc1	-6
Cc1ccc(NC(=O)CN(C)CC(=O)Nc2c(C)cccc2C)c(Br)c1	-6
C=CCNc1sc(C(=O)C2CC2)c(N)c1C#N	30*	VCAM1 pot conf=-8
COc1ccc2oc(=O)c(C(=O)n3ccc(C)n3)cc2c1	0
CN(CP(=O)(O)CN(C)S(C)(=O)=O)S(C)(=O)=O	32*	VCAM1 pot conf=-12
CC(C)(C)NS(=O)(=O)c1ccc(NC(=O)C(Sc2ccccc2)c2ccccc2)cc1 (stereo not drawn)	11
CC(C)Cn1cc(C(=O)NCCCOC(C)C)c2c3ccccc3n(C)c2c1=O	-9
O=C(CN1C(=O)c2ccccc2S1(=O)=O)Nc1ccc(S(=O)(=O)N2CCCCCC2)cc1	0
CC(Oc1ccc(Cl)cc1Cl)C(=O)Nc1ccc2oc(-c3ccncc3)nc2c1 (stereo not drawn)	6
COc1ccccc1-c1cc2ccccc2[nH]1	9
CCOC(=O)C1=C(c2ccccc2)OC(N)=C(C#N)C1c1ccco1 (stereo not drawn)	-69
CCOC(=O)Cn1nc(/C=C/c2ccc(C(C)C)cc2)ccc1=O	5
COc1ccc(C(=O)NC(C)c2nnc(SCC(=O)Nc3nc4ccccc4s3)n2C)cc1 (stereo not drawn)	-32
SMILES	VCAM1 pot	others
Cc1c(C(=O)O)sc2nc3n(c(=O)c12)CCC(C)CC3 (stereo not drawn)	0
COC(=O)c1c(NC(=O)CSc2nnc(-c3cccnc3)n2Cc2ccco2)sc(C)c1C	7
Cc1ccc(CNC(=O)CSc2ncccn2)cc1	10
O=c1c2ccccc2nc(-c2ccoc2)n1CCc1ccccc1	-2
CCCCCn1c(SCC(=O)c2ccccc2)nc2cc(C(=O)NCc3ccco3)ccc2c1=O	-5
NS(=O)(=O)c1ccc(CCNC(=O)C2CCCCC2)cc1	33*	VCAM1 pot conf=-13
Cc1ccc(N(C)C(=O)N2CCN(S(=O)(=O)c3ccc(C)c(C)c3)CC2)cc1	-4
